Data from the supplement of paper PMC10849652.
About 8,800 targets were measured; listed, in parts, are those with a hit and a random draw of the rest. About 0.5% of all pairs of compound and target were hits.

How the values were obtained:
Test in all cases: log2 fold change, soluble protein after heating vs DMSO (PISA); higher = thermal stabilisation; K562 lysate, 10 uM; active = over 0.2 and 3.5 SD of the protein, either way, in both replicates (recomputed)
ibrutinib = compound: C=CC(=O)N1CCC[C@@H](n2nc(-c3ccc(Oc4ccccc4)cc3)c3c(N)ncnc32)C1 [ibrutinib]
Procedure, shortened: (§1)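 Thermal stability, expressed as log-two fold change relative to solvent controls, is given from duplicates. Crude K562 extract in PBS pH 7.4 with 1 mM MgCl2, at 1 mg/mL protein, was treated with 10 μM compound for 30 min and heated in aliquots for 3 min across 48°C-58°C. After pooling, adjustment to 0.5% NP-40 at 4°C and centrifugation at 21,000xg for 90 min, supernatant protein was measured by TMTpro 16plex LC-MS/MS with channel sums equalised.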

[1] = compound: CC(=O)c1cnc2ccc(-c3cc(Cl)c(O)c(Cl)c3)nc2c1N[C@H]1CC[C@H](CN(C)C)CC1
Procedure, shortened: as §1

ralimetinib = compound: CC(C)(C)Cn1c(N)nc2ccc(-c3[nH]c(C(C)(C)C)nc3-c3ccc(F)cc3)nc21 [ralimetinib]
Procedure, shortened: as §1

[2] = compound: CC(C)(O)CC(=O)NCCn1ccc2ncnc(Nc3ccc(Oc4cccc(C(F)(F)F)c4)c(Cl)c3)c21
Procedure, shortened: as §1

[3] = compound: CC(C)C1=C2N=C(C=C(N2N=C1)NCC3=CC=CC=C3)NCCCCCCN
Procedure, shortened: as §1

[4] = compound: CC1=C(C(CC(=O)N1)C2=CC=C(C=C2)C(F)(F)F)C(=O)NC3=C(C=C4C(=C3)C=NN4)F
Procedure, shortened: as §1

[5] = compound: CC1=C(C2=C(C=C1)C(=O)C3=CC=CC=C3N2CCCN)C
Procedure, shortened: as §1

[6] = compound: CC1=C(C=C(C=C1)NC(=O)C2=CC(=CC=C2)C(C)(C)C#N)NC3=CC4=C(C=C3)N=CN(C4=O)C
Procedure, shortened: as §1

[7] = compound: CC1=C(C=C(C=C1)NC(=O)C2=CC(=CC=C2)N(C)C)NC(=O)C3=CC=C(C=C3)O
Procedure, shortened: as §1

[8] = compound: CC1=CC=C(C=C1)SC2=C3C=C(SC3=CN=C2)C(=O)N
Procedure, shortened: as §1

Measured: log2 fold change

PPP1R11 (UniProt O60927)
Chain of UniProt O60927 (O60927 whole entry, looked up): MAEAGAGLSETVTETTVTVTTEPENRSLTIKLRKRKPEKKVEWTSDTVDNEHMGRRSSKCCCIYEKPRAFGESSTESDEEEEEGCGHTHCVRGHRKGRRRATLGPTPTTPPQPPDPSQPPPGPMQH
inactive: ibrutinib -0.037 | [1] 0.058 | ralimetinib 0.062 | [2] -0.021 | [3] -0.024 | [4] 0.1 | [5] 0.052 | [6] 0.059 | [7] -0.037 | [8] -0.01

PPOX (UniProt P50336)
inactive: ibrutinib 0.067 | [1] -0.008 | ralimetinib 0.001 | [2] 0.091 | [3] 0.301 | [4] -0.022 | [5] -0.138 | [6] 0.105 | [7] 0.006 | [8] 0.012

PRKCSH (UniProt K7ELL7)
inactive: ibrutinib -0.05 | [1] 0.018 | ralimetinib 0.049 | [2] -0.051 | [3] 0.049 | [4] 0.006 | [5] -0.017 | [6] -0.019 | [7] 0.005 | [8] -0.052

PRKD2 isoform 3 (UniProt Q9BZL6)
inactive: ibrutinib 0.026 | [1] -0.065 | ralimetinib 0.019 | [2] -0.122 | [3] 0.045 | [4] 0.04 | [5] -0.111 | [6] -0.034 | [7] 0.046 | [8] 0.007

PCBP2 (UniProt H3BRU6)
inactive: ibrutinib 0.046 | [1] 0.016 | ralimetinib 0.031 | [2] -0.018 | [3] -0.036 | [4] -0.055 | [5] 0.001 | [6] 0.141 | [7] 0.039 | [8] -0.031

PWP1 (UniProt Q13610)
inactive: ibrutinib 0.022 | [1] -0.017 | ralimetinib 0.012 | [2] -0.011 | [3] -0.02 | [4] -0.053 | [5] -0.025 | [6] -0.009 | [7] 0.032 | [8] -0.001

POLD3 (UniProt Q15054)
Chain of UniProt Q15054 (Q15054 whole entry, looked up): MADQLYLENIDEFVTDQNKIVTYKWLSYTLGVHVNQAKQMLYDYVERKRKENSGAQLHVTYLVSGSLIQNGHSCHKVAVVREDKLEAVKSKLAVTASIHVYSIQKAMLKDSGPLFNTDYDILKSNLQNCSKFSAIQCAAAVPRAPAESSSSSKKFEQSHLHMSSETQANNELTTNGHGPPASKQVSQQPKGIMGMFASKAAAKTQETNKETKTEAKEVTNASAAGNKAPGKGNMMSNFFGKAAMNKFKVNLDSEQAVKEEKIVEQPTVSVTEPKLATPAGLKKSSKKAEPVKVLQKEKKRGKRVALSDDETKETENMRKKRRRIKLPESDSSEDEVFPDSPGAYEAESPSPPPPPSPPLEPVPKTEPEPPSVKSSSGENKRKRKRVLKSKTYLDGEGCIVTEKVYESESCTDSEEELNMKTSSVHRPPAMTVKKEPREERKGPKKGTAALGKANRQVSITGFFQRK
inactive: ibrutinib 0.018 | [1] 0.006 | ralimetinib -0.027 | [2] -0.004 | [3] 0.035 | [4] 0.019 | [5] -0.008 | [6] -0.022 | [7] -0.017 | [8] -0.038

PLEKHO2 (UniProt Q8TD55)
inactive: ibrutinib 0.358 | [1] -0.102 | ralimetinib -0.11 | [2] 0.108 | [3] 0.006 | [4] 0.01 | [5] 0.069 | [6] 0.048 | [7] 0.252 | [8] -0.129

PIP4K2A (UniProt P48426)
inactive: ibrutinib -0.052 | [1] 0.086 | ralimetinib 0.032 | [2] -0.053 | [3] -0.043 | [4] -0.017 | [5] -0.019 | [6] -0.002 | [7] -0.028 | [8] -0.026

POLR2B (UniProt P30876)
inactive: ibrutinib -0.011 | [1] -0.017 | ralimetinib 0.025 | [2] -0.018 | [3] 0.005 | [4] 0.029 | [5] -0.031 | [6] -0.014 | [7] 0.028 | [8] 0.032

PGGT1B (UniProt P53609)
inactive: ibrutinib -0.018 | [1] 0.004 | ralimetinib -0.015 | [2] 0.03 | [3] -0.092 | [4] 0.002 | [5] 0.032 | [6] -0.039 | [7] -0.011 | [8] 0.007

PKP3 isoform 2 (UniProt Q9Y446)
Chain of UniProt Q9Y446 (Q9Y446 whole entry, looked up): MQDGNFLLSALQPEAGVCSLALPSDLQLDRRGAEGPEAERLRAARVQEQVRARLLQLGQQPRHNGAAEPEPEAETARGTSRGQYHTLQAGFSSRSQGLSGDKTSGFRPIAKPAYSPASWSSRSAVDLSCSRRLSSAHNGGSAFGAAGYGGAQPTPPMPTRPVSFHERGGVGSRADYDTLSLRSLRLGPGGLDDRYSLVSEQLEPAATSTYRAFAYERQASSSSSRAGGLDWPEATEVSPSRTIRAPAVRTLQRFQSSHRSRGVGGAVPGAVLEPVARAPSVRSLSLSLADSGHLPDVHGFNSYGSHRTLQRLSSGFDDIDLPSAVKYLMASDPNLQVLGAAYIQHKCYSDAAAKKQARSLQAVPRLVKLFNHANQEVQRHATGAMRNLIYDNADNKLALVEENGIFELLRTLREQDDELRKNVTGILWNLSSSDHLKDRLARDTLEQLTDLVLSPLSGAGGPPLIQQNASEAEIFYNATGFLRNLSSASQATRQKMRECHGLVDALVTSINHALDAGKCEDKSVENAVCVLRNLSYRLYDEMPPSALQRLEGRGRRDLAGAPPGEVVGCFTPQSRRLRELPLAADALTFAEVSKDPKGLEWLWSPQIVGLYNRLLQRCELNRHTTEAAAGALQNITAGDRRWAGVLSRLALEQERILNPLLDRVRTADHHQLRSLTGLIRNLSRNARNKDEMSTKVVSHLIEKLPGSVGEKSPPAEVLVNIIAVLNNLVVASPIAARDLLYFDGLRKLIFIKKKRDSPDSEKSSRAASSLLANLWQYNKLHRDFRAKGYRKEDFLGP
inactive: ibrutinib 0.005 | [1] -0.022 | ralimetinib -0.028 | [2] 0.009 | [3] -0.006 | [4] 0.014 | [5] 0.021 | [6] 0.004 | [7] -0.019 | [8] 0.052

PRPF38A (UniProt Q8NAV1)
inactive: ibrutinib 0 | [1] -0.001 | ralimetinib 0.01 | [2] -0.011 | [3] 0.054 | [4] 0.027 | [5] -0.128 | [6] 0.094 | [7] -0.075 | [8] 0.018

PPCDC (UniProt Q96CD2)
Chain of UniProt Q96CD2 (Q96CD2 whole entry, looked up): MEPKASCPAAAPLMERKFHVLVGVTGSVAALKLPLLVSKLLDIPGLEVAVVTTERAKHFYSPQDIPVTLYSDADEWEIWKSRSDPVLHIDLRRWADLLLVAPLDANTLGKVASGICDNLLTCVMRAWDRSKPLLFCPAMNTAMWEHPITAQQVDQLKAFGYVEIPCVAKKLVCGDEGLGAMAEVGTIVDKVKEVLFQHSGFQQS
inactive: ibrutinib 0.016 | [1] 0.023 | ralimetinib 0.067 | [2] -0.157 | [3] 0.064 | [4] -0.023 | [5] -0.033 | [6] 0.019 | [7] -0.041 | [8] 0.003

PDCD4 (UniProt Q53EL6)
inactive: ibrutinib -0.002 | [1] -0.002 | ralimetinib 0.025 | [2] -0.032 | [3] 0.007 | [4] 0.025 | [5] -0.003 | [6] 0.032 | [7] 0.007 | [8] 0.011

PTPN23 (UniProt Q9H3S7)
inactive: ibrutinib 0.024 | [1] 0.007 | ralimetinib 0.029 | [2] 0.007 | [3] -0.019 | [4] -0.014 | [5] 0.01 | [6] -0.015 | [7] 0.009 | [8] 0.012

PTPN1 (UniProt P18031)
inactive: ibrutinib -0.003 | [1] -0.024 | ralimetinib 0.018 | [2] 0.024 | [3] 0.006 | [4] -0.005 | [5] -0.002 | [6] 0.006 | [7] 0.049 | [8] 0.016

POLA1 (UniProt P09884)
inactive: ibrutinib 0 | [1] -0.013 | ralimetinib -0.032 | [2] 0.003 | [3] 0.001 | [4] 0.007 | [5] -0.001 | [6] 0.02 | [7] 0.022 | [8] -0.016

PUF60 (UniProt Q9UHX1)
Chain of UniProt Q9UHX1 (Q9UHX1 whole entry, looked up): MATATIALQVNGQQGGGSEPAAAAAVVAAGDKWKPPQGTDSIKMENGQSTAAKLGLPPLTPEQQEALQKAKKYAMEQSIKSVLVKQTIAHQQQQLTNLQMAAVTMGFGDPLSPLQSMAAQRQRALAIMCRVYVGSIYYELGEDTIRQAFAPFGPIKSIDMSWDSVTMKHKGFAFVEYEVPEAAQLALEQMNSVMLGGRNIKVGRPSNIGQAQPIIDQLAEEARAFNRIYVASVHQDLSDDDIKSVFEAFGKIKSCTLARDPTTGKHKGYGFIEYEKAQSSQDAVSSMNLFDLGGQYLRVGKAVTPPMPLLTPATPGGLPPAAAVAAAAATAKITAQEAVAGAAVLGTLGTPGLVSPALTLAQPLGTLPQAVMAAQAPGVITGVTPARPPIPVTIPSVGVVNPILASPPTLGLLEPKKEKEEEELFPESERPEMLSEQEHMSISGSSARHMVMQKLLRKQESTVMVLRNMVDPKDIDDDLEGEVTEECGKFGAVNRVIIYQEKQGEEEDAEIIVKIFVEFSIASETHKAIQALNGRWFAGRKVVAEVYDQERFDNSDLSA
inactive: ibrutinib 0.011 | [1] -0.004 | ralimetinib -0.034 | [2] 0.013 | [3] 0.018 | [4] -0.02 | [5] 0.009 | [6] -0.003 | [7] -0.001 | [8] 0.004

PCYT1B (UniProt Q9Y5K3)
inactive: ibrutinib -0.051 | [1] -0.007 | ralimetinib 0.003 | [2] 0.013 | [3] -0.042 | [4] -0.039 | [5] -0.03 | [6] 0.016 | [7] -0.002 | [8] 0.026

PDE2A (UniProt O00408)
inactive: ibrutinib -0.008 | [1] -0.148 | ralimetinib -0.202 | [2] -0.107 | [3] -0.045 | [4] -0.018 | [5] 0.025 | [6] -0.038 | [7] 0.01 | [8] -0.11

PHLDB1 (UniProt Q86UU1)
Chain of UniProt Q86UU1 (Q86UU1 whole entry, looked up): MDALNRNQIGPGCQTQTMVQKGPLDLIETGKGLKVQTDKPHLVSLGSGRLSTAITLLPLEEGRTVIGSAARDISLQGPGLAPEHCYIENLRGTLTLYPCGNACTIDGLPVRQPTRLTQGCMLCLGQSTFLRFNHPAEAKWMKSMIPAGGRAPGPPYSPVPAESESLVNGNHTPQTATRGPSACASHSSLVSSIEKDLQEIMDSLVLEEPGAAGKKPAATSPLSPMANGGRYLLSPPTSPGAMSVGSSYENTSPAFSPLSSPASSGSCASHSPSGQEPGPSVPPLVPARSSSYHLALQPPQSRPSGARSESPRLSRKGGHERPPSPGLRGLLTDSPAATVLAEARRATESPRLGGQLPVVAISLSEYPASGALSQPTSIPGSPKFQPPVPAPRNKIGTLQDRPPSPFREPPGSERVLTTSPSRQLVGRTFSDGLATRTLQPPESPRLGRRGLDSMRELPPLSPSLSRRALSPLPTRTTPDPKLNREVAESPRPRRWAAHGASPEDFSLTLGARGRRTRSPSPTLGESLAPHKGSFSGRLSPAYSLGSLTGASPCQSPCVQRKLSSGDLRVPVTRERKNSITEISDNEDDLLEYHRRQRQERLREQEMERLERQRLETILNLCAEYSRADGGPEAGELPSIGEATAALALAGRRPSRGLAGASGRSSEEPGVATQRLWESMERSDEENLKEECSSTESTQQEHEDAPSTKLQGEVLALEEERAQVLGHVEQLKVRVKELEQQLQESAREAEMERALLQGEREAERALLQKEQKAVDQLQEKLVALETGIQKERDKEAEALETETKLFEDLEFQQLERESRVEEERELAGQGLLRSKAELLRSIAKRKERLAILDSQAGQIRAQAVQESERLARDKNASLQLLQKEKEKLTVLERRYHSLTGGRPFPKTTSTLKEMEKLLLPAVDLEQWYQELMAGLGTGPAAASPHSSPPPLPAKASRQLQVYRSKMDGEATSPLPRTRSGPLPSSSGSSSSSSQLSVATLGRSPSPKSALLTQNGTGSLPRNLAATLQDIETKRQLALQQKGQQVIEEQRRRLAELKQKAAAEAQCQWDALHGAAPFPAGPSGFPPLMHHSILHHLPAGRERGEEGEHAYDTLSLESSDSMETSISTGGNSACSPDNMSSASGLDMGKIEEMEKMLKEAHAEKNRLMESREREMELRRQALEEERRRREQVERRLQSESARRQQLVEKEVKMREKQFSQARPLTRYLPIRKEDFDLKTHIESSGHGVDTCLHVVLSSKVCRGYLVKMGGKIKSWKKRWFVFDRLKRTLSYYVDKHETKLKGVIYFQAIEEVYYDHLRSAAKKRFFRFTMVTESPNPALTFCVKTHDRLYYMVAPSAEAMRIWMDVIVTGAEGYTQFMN
inactive: ibrutinib 0.05 | [1] 0.049 | ralimetinib -0.094 | [2] 0.096 | [3] -0.021 | [4] 0.004 | [5] -0.009 | [6] 0.114 | [7] -0.001 | [8] 0.156

PREP (UniProt P48147)
Chain of UniProt P48147 (P48147 whole entry, looked up): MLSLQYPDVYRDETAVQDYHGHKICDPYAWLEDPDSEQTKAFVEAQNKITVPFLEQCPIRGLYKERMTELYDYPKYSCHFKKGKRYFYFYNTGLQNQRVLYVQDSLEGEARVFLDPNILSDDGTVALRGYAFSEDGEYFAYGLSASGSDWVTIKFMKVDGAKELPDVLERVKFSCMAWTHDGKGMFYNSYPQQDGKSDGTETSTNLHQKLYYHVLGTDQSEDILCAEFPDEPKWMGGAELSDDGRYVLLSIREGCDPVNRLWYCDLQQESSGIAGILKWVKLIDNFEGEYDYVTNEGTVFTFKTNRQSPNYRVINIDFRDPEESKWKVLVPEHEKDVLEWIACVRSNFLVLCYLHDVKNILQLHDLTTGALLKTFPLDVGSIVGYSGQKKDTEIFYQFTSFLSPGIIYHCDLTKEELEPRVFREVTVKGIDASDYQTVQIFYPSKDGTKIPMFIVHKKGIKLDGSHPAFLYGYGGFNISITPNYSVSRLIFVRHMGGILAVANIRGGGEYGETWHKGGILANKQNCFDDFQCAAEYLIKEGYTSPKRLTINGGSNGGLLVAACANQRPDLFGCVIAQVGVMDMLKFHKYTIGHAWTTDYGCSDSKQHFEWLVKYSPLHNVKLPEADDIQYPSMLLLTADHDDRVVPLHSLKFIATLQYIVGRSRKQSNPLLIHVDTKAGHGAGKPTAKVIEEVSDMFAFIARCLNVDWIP
inactive: ibrutinib 0.019 | [1] 0 | ralimetinib 0.015 | [2] 0.004 | [3] -0.008 | [4] 0.011 | [5] -0.009 | [6] -0.006 | [7] 0.006 | [8] 0.011

PDXDC1 (UniProt Q6P996)
inactive: ibrutinib -0.006 | [1] 0.051 | ralimetinib 0.071 | [2] -0.017 | [3] 0.001 | [4] 0.014 | [5] -0.024 | [6] -0.019 | [7] 0.024 | [8] 0.022

PHACTR4 isoform 2 (UniProt Q8IZ21)
inactive: ibrutinib -0.009 | [1] -0.005 | ralimetinib -0.009 | [2] -0.047 | [3] -0.019 | [4] 0.025 | [5] -0.028 | [6] 0.021 | [7] -0.016 | [8] -0.01

PIK3C3 (UniProt Q8NEB9)
inactive: ibrutinib -0.056 | [1] -0.021 | ralimetinib -0.023 | [2] -0.096 | [3] 0.015 | [4] -0.032 | [5] -0.015 | [6] -0.002 | [7] -0.011 | [8] -0.056

PDAP1 (UniProt Q13442)
inactive: ibrutinib -0.042 | [1] -0.012 | ralimetinib -0.002 | [2] -0.065 | [3] 0.011 | [4] -0.046 | [5] 0.043 | [6] -0.015 | [7] -0.02 | [8] -0.008

PDPK1 (UniProt O15530)
Chain of UniProt O15530 (O15530 whole entry, looked up): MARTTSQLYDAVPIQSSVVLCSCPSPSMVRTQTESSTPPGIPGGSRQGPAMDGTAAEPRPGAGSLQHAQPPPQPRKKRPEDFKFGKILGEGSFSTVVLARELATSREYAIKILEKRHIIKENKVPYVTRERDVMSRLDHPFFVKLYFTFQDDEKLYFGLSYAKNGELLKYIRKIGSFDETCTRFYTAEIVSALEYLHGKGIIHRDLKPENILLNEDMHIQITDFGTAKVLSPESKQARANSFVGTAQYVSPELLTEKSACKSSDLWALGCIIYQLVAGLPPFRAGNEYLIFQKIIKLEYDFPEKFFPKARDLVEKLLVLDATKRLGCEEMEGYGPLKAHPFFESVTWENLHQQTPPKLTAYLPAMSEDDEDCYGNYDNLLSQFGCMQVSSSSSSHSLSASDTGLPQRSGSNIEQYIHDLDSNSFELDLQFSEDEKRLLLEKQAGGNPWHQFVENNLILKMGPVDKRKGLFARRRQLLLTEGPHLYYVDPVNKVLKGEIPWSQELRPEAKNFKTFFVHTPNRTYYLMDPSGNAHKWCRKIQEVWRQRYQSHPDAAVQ
inactive: ibrutinib 0.026 | [1] 0.236 | ralimetinib 0.067 | [2] -0.075 | [3] 0.021 | [4] 0.163 | [5] -0.034 | [6] -0.056 | [7] -0.006 | [8] -0.021

PTS (UniProt Q03393)
Chain of UniProt Q03393 (Q03393 whole entry, looked up): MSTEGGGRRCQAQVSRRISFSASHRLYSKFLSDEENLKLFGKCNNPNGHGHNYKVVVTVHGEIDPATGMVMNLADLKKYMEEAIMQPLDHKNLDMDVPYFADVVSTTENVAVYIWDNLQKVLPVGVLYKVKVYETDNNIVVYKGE
inactive: ibrutinib 0.213 | [1] 0.015 | ralimetinib 0.021 | [2] -0.027 | [3] -0.041 | [4] -0.117 | [5] -0.102 | [6] 0.034 | [7] -0.013 | [8] -0.017

PDIA4 (UniProt P13667)
inactive: ibrutinib 0.006 | [1] -0.008 | ralimetinib -0.016 | [2] 0.011 | [3] 0.001 | [4] -0.01 | [5] 0.021 | [6] -0.038 | [7] 0.011 | [8] 0.007
